# Data: PubChem BioAssay (NCI)
# Compounds without any hit were thinned out: in the full panel of roughly 79,000, 15% have a hit. A number with no mark means an inactive call. The source made the active and inactive calls. Rule as the data show it: active = growth inhibition above about 70%; inactive = the rest.
# Assays:
# [1] = NCI Yeast Anticancer Drug Screen. Data for the wt1 strain (AID 149);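 also: 0% = growth of vehicle-treated wt1 cultures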; conditions: S. cerevisiae wt1 strain (SPY 50644) growth inhibition, stronger effect = higher value
# Outline: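 Using yeast strain wt1, compound-induced growth inhibition was determined against vehicle-treated cultures.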
# [2] = NCI Yeast Anticancer Drug Screen. Data for the rad50EPP+ strain (AID 151);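 also: 0% = growth of vehicle-treated control cultures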; conditions: S. cerevisiae rad50 mutant strain, stronger effect = higher value
# Outline: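 Exposing the rad50EPP+ strain to each compound, growth was compared with vehicle-only cultures to give inhibition.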
# [3] = NCI Yeast Anticancer Drug Screen. Data for the mgt1 strain (AID 153); conditions: S. cerevisiae mgt1 mutant growth inhibition, stronger effect = higher value
# Outline: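 Genetically defined yeast (mgt1) treated with compound; inhibition of growth expressed against vehicle-treated controls.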
# [4] = NCI Yeast Anticancer Drug Screen. Data for the rad50 strain (AID 155);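 also: 0% = growth of vehicle-only cultures of the same strain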; conditions: S. cerevisiae rad50 strain growth inhibition, stronger effect = higher value
# Outline: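 Relative growth inhibition (compound vs vehicle) was measured in yeast with a defined repair-gene alteration.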
# [5] = NCI Yeast Anticancer Drug Screen. Data for the mec2-1 strain (AID 157); conditions: S. cerevisiae mec2-1 strain, stronger effect = higher value
# Outline: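 Readout is yeast growth inhibition, normalised to vehicle-treated controls, in the mec2-1 strain exposed to compound.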
# [6] = NCI Yeast Anticancer Drug Screen. Data for the rad14 strain (AID 159);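 also: 0% = growth of vehicle-treated control cultures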; conditions: S. cerevisiae rad14 strain growth inhibition, stronger effect = higher value
# Outline: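 Screen for anticancer potential: a yeast strain altered in DNA damage repair is grown with compound, and reduced growth is quantified against vehicle controls.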
# [7] = NCI Yeast Anticancer Drug Screen. Data for the sgs1 mgt1 strain (AID 161);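 also: 0% = growth of cultures given vehicle only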; conditions: S. cerevisiae sgs1 mgt1 strain, stronger effect = higher value
# Outline: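 Compounds are added to genetically altered yeast, and growth is compared with cultures given vehicle alone to give percent inhibition.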
# [8] = NCI Yeast Anticancer Drug Screen. Data for the CLN2oe strain (AID 163);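 also: 0% = growth of vehicle-only control cultures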; conditions: S. cerevisiae CLN2oe strain, stronger effect = higher value
# Outline: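 Values reflect how much compound exposure reduced yeast growth, referenced to vehicle-exposed cells. Assay organism is a strain with a defined genetic change affecting cell-cycle control.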
# [9] = NCI Yeast Anticancer Drug Screen. Data for the cln2 rad14 strain (AID 165);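 also: 0% = growth equal to vehicle treated cultures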; conditions: S. cerevisiae cln2 rad14 strain, stronger effect = higher value
# Outline: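 Relative to vehicle controls, growth inhibition of compound-treated cln2 rad14 yeast was recorded.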
# [10] = NCI Yeast Anticancer Drug Screen. Data for the bub3 strain (AID 167); conditions: S. cerevisiae bub3 mutant strain, stronger effect = higher value
# Outline: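 Screening used yeast with an engineered genetic alteration affecting cell cycle control. Compound-exposed cultures were compared with vehicle cultures, and reduced growth was taken as inhibition.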
# [11] = NCI Yeast Anticancer Drug Screen. Data for the wt2 strain (AID 169);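 also: 0% = growth of vehicle-treated yeast cultures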; conditions: S. cerevisiae wt2 strain growth inhibition, stronger effect = higher value
# Outline: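 Values express reduction in yeast growth under compound treatment, referenced to vehicle-treated cells.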
# [12] = NCI Yeast Anticancer Drug Screen. Data for the mlh1 strain (AID 171);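 also: 0% = growth of vehicle-treated control cultures of the same strain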; conditions: S. cerevisiae mlh1 strain growth inhibition, stronger effect = higher value
# Outline: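 Steps: expose the defined-mutant yeast strain to compound; expose a parallel culture to vehicle; measure growth; express compound effect as inhibition relative to the vehicle culture.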
# [13] = NCI Yeast Anticancer Drug Screen. Data for the sgs1 strain (AID 173);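 also: 0% = growth of vehicle-only control cultures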; conditions: S. cerevisiae sgs1 mutant, stronger effect = higher value
# Outline: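 Treat defined-mutant yeast with compound; measure growth; calculate inhibition relative to vehicle-treated cells.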
# [14] = NCI Yeast Anticancer Drug Screen. Data for the mlh1 rad18 strain (AID 175); conditions: S. cerevisiae mlh1 rad18 strain growth inhibition, stronger effect = higher value
# Outline: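 Test agents were incubated with a yeast strain of defined genotype (DNA damage repair defect). Inhibition of growth was derived by comparison with vehicle-exposed cultures.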
# [15] = NCI Yeast Anticancer Drug Screen. Data for the rad18 strain (AID 177); conditions: S. cerevisiae rad18 mutant growth inhibition, stronger effect = higher value
# Outline: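 A genetically defined yeast mutant impaired in DNA damage repair was treated with test compounds, then its growth was measured against cultures receiving vehicle alone.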
# [16] = at 5.0 µM (retest, dose inferred, filed as 0.5)
# [17] = at 50.0 µM (retest, dose inferred, filed as 5.0)
compound,measurement,setting,value
CCOC(=O)C(NC(=O)c1ccccc1)[CH](c1ccccc1)[Sn]([c]1ccccc1)([c]1ccccc1)[c]1ccccc1 (stereo unspecified),growth inhibition,[1]; at 1.2 µM,-81%
same,growth inhibition,[1]; at 3.7 µM,0%
same,growth inhibition,[1]; at 11.0 µM,0%
same,growth inhibition,[1]; at 33.0 µM,11%
same,growth inhibition,[1]; at 100.0 µM,93% (active)
same,growth inhibition,[2]; at 1.2 µM,-2%
same,growth inhibition,[2]; at 3.7 µM,2%
same,growth inhibition,[2]; at 11.0 µM,3%
same,growth inhibition,[2]; at 33.0 µM,3%
same,growth inhibition,[2]; at 100.0 µM,-6%
same,growth inhibition,[3]; at 1.2 µM,-1%
same,growth inhibition,[3]; at 3.7 µM,2%
same,growth inhibition,[3]; at 11.0 µM,2%
same,growth inhibition,[3]; at 33.0 µM,17%
same,growth inhibition,[3]; at 100.0 µM,95% (active)
same,growth inhibition,[4]; at 1.2 µM,0%
same,growth inhibition,[4]; at 3.7 µM,3%
same,growth inhibition,[4]; [16],-4%
same,growth inhibition,[4]; at 11.0 µM,4%
same,growth inhibition,[4]; at 33.0 µM,21%
same,growth inhibition,[4]; [17],73% (active)
same,growth inhibition,[4]; at 50.0 µM,95.7% (active)
same,growth inhibition,[4]; at 100.0 µM,92% (active)
same,growth inhibition,[5]; at 1.2 µM,0%
same,growth inhibition,[5]; at 3.7 µM,1%
same,growth inhibition,[5]; [16],-3%
same,growth inhibition,[5]; at 11.0 µM,1%
same,growth inhibition,[5]; at 33.0 µM,17%
same,growth inhibition,[5]; [17],40%
same,growth inhibition,[5]; at 50.0 µM,97.8% (active)
same,growth inhibition,[5]; at 100.0 µM,95% (active)
same,growth inhibition,[6]; at 1.2 µM,2%
same,growth inhibition,[6]; at 3.7 µM,2%
same,growth inhibition,[6]; at 11.0 µM,4%
same,growth inhibition,[6]; at 33.0 µM,17%
same,growth inhibition,[6]; at 100.0 µM,95% (active)
same,growth inhibition,[7]; [16],-4%
same,growth inhibition,[7]; [17],36%
same,growth inhibition,[7]; at 50.0 µM,97.3% (active)
same,growth inhibition,[8]; at 1.2 µM,-5%
same,growth inhibition,[8]; at 3.7 µM,-11%
same,growth inhibition,[8]; at 11.0 µM,-15%
same,growth inhibition,[8]; at 33.0 µM,-6%
same,growth inhibition,[8]; at 100.0 µM,95% (active)
same,growth inhibition,[9]; [16],-7%
same,growth inhibition,[9]; [17],19%
same,growth inhibition,[9]; at 50.0 µM,93.7% (active)
same,growth inhibition,[10]; at 1.2 µM,-7%
same,growth inhibition,[10]; at 3.7 µM,-4%
same,growth inhibition,[10]; [16],-11%
same,growth inhibition,[10]; at 11.0 µM,-6%
same,growth inhibition,[10]; at 33.0 µM,10%
same,growth inhibition,[10]; [17],59%
same,growth inhibition,[10]; at 50.0 µM,98.7% (active)
same,growth inhibition,[10]; at 100.0 µM,94% (active)
same,growth inhibition,[11]; at 1.2 µM,-3%
same,growth inhibition,[11]; at 3.7 µM,-2%
same,growth inhibition,[11]; at 11.0 µM,-1%
same,growth inhibition,[11]; at 33.0 µM,35%
same,growth inhibition,[11]; at 100.0 µM,96% (active)
same,growth inhibition,[12]; at 1.2 µM,0%
same,growth inhibition,[12]; at 3.7 µM,0%
same,growth inhibition,[12]; at 11.0 µM,0%
same,growth inhibition,[12]; at 33.0 µM,17%
same,growth inhibition,[12]; at 100.0 µM,96% (active)
same,growth inhibition,[13]; at 1.2 µM,1%
same,growth inhibition,[13]; at 3.7 µM,4%
same,growth inhibition,[13]; at 11.0 µM,4%
same,growth inhibition,[13]; at 33.0 µM,34%
same,growth inhibition,[13]; at 100.0 µM,94% (active)
same,growth inhibition,[14]; [16],-5%
same,growth inhibition,[14]; [17],79% (active)
same,growth inhibition,[14]; at 50.0 µM,98% (active)
same,growth inhibition,[15]; at 1.2 µM,-1%
same,growth inhibition,[15]; at 3.7 µM,5%
same,growth inhibition,[15]; at 11.0 µM,0%
same,growth inhibition,[15]; at 33.0 µM,45%
same,growth inhibition,[15]; at 100.0 µM,94% (active)
c1ccc2cc(OCC3CO3)c(OCC3CO3)cc2c1 (stereo unspecified),growth inhibition,[1]; at 1.2 µM,-21%
same,growth inhibition,[1]; at 3.7 µM,-21%
same,growth inhibition,[1]; at 11.0 µM,-24%
same,growth inhibition,[1]; at 33.0 µM,-16%
same,growth inhibition,[1]; at 100.0 µM,-2%
same,growth inhibition,[2]; at 1.2 µM,-21%
same,growth inhibition,[2]; at 3.7 µM,-4%
same,growth inhibition,[2]; at 11.0 µM,22%
same,growth inhibition,[2]; at 33.0 µM,59%
same,growth inhibition,[2]; at 100.0 µM,81% (active)
same,growth inhibition,[3]; at 1.2 µM,-43%
same,growth inhibition,[3]; at 3.7 µM,-25%
same,growth inhibition,[3]; at 11.0 µM,-4%
same,growth inhibition,[3]; at 33.0 µM,-21%
same,growth inhibition,[3]; at 100.0 µM,11%
same,growth inhibition,[4]; at 1.2 µM,-26%
same,growth inhibition,[4]; at 3.7 µM,-21%
same,growth inhibition,[4]; [16],56%
same,growth inhibition,[4]; at 11.0 µM,3%
same,growth inhibition,[4]; at 33.0 µM,59%
same,growth inhibition,[4]; [17],91% (active)
same,growth inhibition,[4]; at 50.0 µM,57.1%
same,growth inhibition,[4]; at 100.0 µM,83% (active)
same,growth inhibition,[5]; at 1.2 µM,-29%
same,growth inhibition,[5]; at 3.7 µM,-18%
same,growth inhibition,[5]; [16],27%
same,growth inhibition,[5]; at 11.0 µM,-29%
same,growth inhibition,[5]; at 33.0 µM,1%
same,growth inhibition,[5]; [17],67%
same,growth inhibition,[5]; at 50.0 µM,58.8%
same,growth inhibition,[5]; at 100.0 µM,64%
same,growth inhibition,[6]; at 1.2 µM,-21%
same,growth inhibition,[6]; at 3.7 µM,-8%
same,growth inhibition,[6]; at 11.0 µM,1%
same,growth inhibition,[6]; at 33.0 µM,35%
same,growth inhibition,[6]; at 100.0 µM,82% (active)
same,growth inhibition,[7]; [16],76% (active)
same,growth inhibition,[7]; [17],93% (active)
same,growth inhibition,[7]; at 50.0 µM,76.8% (active)
same,growth inhibition,[8]; at 1.2 µM,-10%
same,growth inhibition,[8]; at 3.7 µM,-2%
same,growth inhibition,[8]; at 11.0 µM,-11%
same,growth inhibition,[8]; at 33.0 µM,-6%
same,growth inhibition,[8]; at 100.0 µM,35%
same,growth inhibition,[9]; [16],14%
same,growth inhibition,[9]; [17],63%
same,growth inhibition,[9]; at 50.0 µM,60.7%
same,growth inhibition,[10]; at 1.2 µM,-22%
same,growth inhibition,[10]; at 3.7 µM,-26%
same,growth inhibition,[10]; [16],19%
same,growth inhibition,[10]; at 11.0 µM,-24%
same,growth inhibition,[10]; at 33.0 µM,-22%
same,growth inhibition,[10]; [17],29%
same,growth inhibition,[10]; at 50.0 µM,-7.95%
same,growth inhibition,[10]; at 100.0 µM,0%
same,growth inhibition,[11]; at 1.2 µM,-38%
same,growth inhibition,[11]; at 3.7 µM,-33%
same,growth inhibition,[11]; at 11.0 µM,-37%
same,growth inhibition,[11]; at 33.0 µM,-19%
same,growth inhibition,[11]; at 100.0 µM,0%
same,growth inhibition,[12]; at 1.2 µM,-37%
same,growth inhibition,[12]; at 3.7 µM,-32%
same,growth inhibition,[12]; at 11.0 µM,-33%
same,growth inhibition,[12]; at 33.0 µM,-26%
same,growth inhibition,[12]; at 100.0 µM,14%
same,growth inhibition,[14]; [16],84% (active)
same,growth inhibition,[14]; [17],96% (active)
same,growth inhibition,[14]; at 50.0 µM,81.7% (active)
same,growth inhibition,[15]; at 1.2 µM,-8%
same,growth inhibition,[15]; at 3.7 µM,33%
same,growth inhibition,[15]; at 11.0 µM,69%
same,growth inhibition,[15]; at 33.0 µM,86% (active)
same,growth inhibition,[15]; at 100.0 µM,92% (active)
NNc1nnc(-c2ccccc2)nc1Cc1ccccc1,growth inhibition,[1]; at 1.2 µM,-25%
same,growth inhibition,[1]; at 3.7 µM,-15%
same,growth inhibition,[1]; at 11.0 µM,-7%
same,growth inhibition,[1]; at 33.0 µM,96% (active)
same,growth inhibition,[1]; at 100.0 µM,88% (active)
same,growth inhibition,[2]; at 1.2 µM,-12%
same,growth inhibition,[2]; at 3.7 µM,-3%
same,growth inhibition,[2]; at 11.0 µM,12%
same,growth inhibition,[2]; at 33.0 µM,48%
same,growth inhibition,[2]; at 100.0 µM,90% (active)
same,growth inhibition,[3]; at 1.2 µM,16%
same,growth inhibition,[3]; at 3.7 µM,21%
same,growth inhibition,[3]; at 11.0 µM,21%
same,growth inhibition,[3]; at 33.0 µM,97% (active)
same,growth inhibition,[3]; at 100.0 µM,88% (active)
same,growth inhibition,[4]; at 1.2 µM,4%
same,growth inhibition,[4]; at 3.7 µM,-1%
same,growth inhibition,[4]; [16],-35%
same,growth inhibition,[4]; at 11.0 µM,10%
same,growth inhibition,[4]; at 33.0 µM,96% (active)
same,growth inhibition,[4]; [17],-4%
same,growth inhibition,[4]; at 50.0 µM,67.1%
same,growth inhibition,[4]; at 100.0 µM,93% (active)
same,growth inhibition,[5]; at 1.2 µM,-11%
same,growth inhibition,[5]; at 3.7 µM,-9%
same,growth inhibition,[5]; [16],2%
same,growth inhibition,[5]; at 11.0 µM,-8%
same,growth inhibition,[5]; at 33.0 µM,95% (active)
same,growth inhibition,[5]; [17],90% (active)
same,growth inhibition,[5]; at 50.0 µM,91.3% (active)
